Screens: PubChem, NMMLSC
Sampled rows, rich in hits. Any-hit rate of the full collection: about 2.5%.
MEKK2 mut-MEK5: signal of MEK5 binding to mutant human MEKK2 PB1 domain. bead flow cytometry, Alexa488-MEK5 binding to MEKK2 mutant. percent response, % at 10 µM. 0.35% of 290,000 active. AID 1530; in the data active means percent response above about 24%, passing the limit was not always enough
MEKK2 WT-MEK5: raises or lowers MEK5 binding to wildtype human MEKK2 PB1 domain. bead flow cytometry, Alexa488-MEK5 binding to MEKK2 WT; actives lie on both sides. Q9Y2U5. 1.1% of 290,000 active. AID 1531. binding response (% of control), % at 10 µM; in the data active means binding response below about 67% or above about 130%
GRK2 aptamer HTS: inhibitors of human GRK2 displacing RNA aptamer. AID 488847. inhibition of aptamer binding, % at 10 µM. 0.59% of 330,000 active. bead flow cytometry, FAM-aptamer displacement from GRK2. P25098;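 active means inhibition of aptamer binding above 40%, roughly 3 SD of noise, on plates passing a quality check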;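 further: median bead fluorescence of bound FAM aptamer so fluorescent compounds give negative values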
MEKK3 PB1 HTS: raises or lowers MEK5 binding to the human MEKK3 PB1 domain; bead-based flow cytometry, Alexa488-MEK5 binding to MEKK3; actives lie on both sides; 0 = blocked by unlabeled MEK5, 100 = vehicle; binding response (% of control), % at 10 µM; 1.4% of 290,000 active; AID 1529;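 active means binding response more than 3 SD above or below the average of its plate-row segment, actives on both sides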;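 further: Alexa488 bead fluorescence after subtracting the streptavidin-only scavenger bead signal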
MEKK2wt confirm: raises or lowers MEK5 binding to wildtype human MEKK2, retest; shares compounds with MEKK3 PB1 HTS; bead flow cytometry, Alexa488-MEK5 binding to MEKK2 WT; actives lie on both sides; binding response (% of control), % at 10 µM; 2.4% of 5,900 active; AID 1892; in the data active means binding response below about 16% or above about 210%; inactive means in between
MEKK2mut confirm: signal of MEK5 binding to mutant human MEKK2, retest; bead flow cytometry, Alexa488-MEK5 binding to MEKK2 mutant; shares compounds with MEKK3 PB1 HTS; 2% of 5,900 active; AID 1893; percent response, % at 10 µM; in the data active means percent response mostly above about 71%, no sharp cut-off; inactive means mostly below about 38%;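 further: higher means compound restores mutant binding toward wildtype level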
MEKK3-MEK5 inh: confirmation of inhibitors of MEK5 binding to human MEKK3. shares compounds with MEKK3 PB1 HTS. bead flow cytometry, Alexa488-MEK5 binding to MEKK3; stronger effect = lower value. binding response (% of control), % at 10 µM. 1.8% of 5,900 active. AID 1894;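 active means binding response below 72% of control, or above a set upper limit, though filed actives all read lower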;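 further: 100% = DMSO only wells and 0% = binding blocked by excess unlabeled MEK5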
Starred values were filed as active, the others as inactive; . = not tested or not shown; + = active, no number; [ ] = dose if it differs, or a comment.

SMILES	MEKK2 mut-MEK5	MEKK2 WT-MEK5	GRK2 aptamer HTS	MEKK3 PB1 HTS	MEKK2wt confirm	MEKK2mut confirm	MEKK3-MEK5 inh
CCNC(=S)N(CCc1c(C)[nH]c2ccc(Cl)cc12)Cc1cccnc1	29.0*	127.0	0.0	106.0	118.0	10.0	104.0
Cn1c(=O)cc(N2CCCCC2)[nH]c1=O	5.0	105.0	0.0	106.0	.	.	.
CCOc1cccc2c1OC(c1cc(OC)c(OC)c(OC)c1)N1N=C(c3ccc(C)o3)CC21 (stereo not given)	8.0	6.0*	2.0	15.0*[inhibitor]	93.0	-9.0	100.0
CCCCn1c(N)c(N(Cc2ccccc2OC)C(=O)CCC(C)C)c(=O)[nH]c1=O	-2.0	99.0	4.0	95.0	.	.	.
O=C1N=c2ccccc2=C1c1sc(=O)[nH]c1O	-2.0	92.0	3.0	94.0	.	.	.
CCCCCc1ccc(OCCC[n+]2ccccc2)c(CCCCC)c1	19.0	145.0*	0.0	96.0	146.0	30.0	104.0
Cc1cc(N2CCCC2)nc2ccc(NC(=S)NCCCN3CCC(C)CC3)cc12	-1.0	112.0	0.0	127.0	.	.	.
COc1ccc(CNCC(O)(c2ccc(Cl)cc2)c2ccc(Cl)cc2)cc1	10.0	154.0*	0.0	105.0	167.0	26.0	106.0
COc1cc(O)c(C(CCN2CCOCC2)c2ccc3c(c2)OCO3)c(OC)c1 (stereo not given)	1.0	90.0	1.0	92.0	.	.	.
CCc1c(C)nn(C(=O)/C(C#N)=C\N(C)C)c1C	-2.0	98.0	3.0	100.0	.	.	.
Cc1nn(-c2ccccc2C(=O)O)c(=O)c2ccccc12	-26.0	-1.0*[inhibitor]	0.0	2.0*[inhibitor]	103.0	2.0	103.0
COC(=O)c1cc(C#N)c(OC(C)C)nc1C	7.0	123.0	0.0	142.0*	98.0	-3.0	97.0
CC1(C)C(=O)OC(c2cccn2-c2ccc([N+](=O)[O-])cc2)C(C)(C)C1=O (stereo not given)	0.0	104.0	4.0	136.0*	103.0	2.0	104.0
COc1ccccc1/C=C/C(=O)NCC(=O)n1nc(C)cc1C	-40.0	59.0*[inhibitor]	4.0	58.0*[inhibitor]	101.0	0.0	104.0
CCOC(=O)CN1C=C(c2ccc3ccccc3n2)C(C[N+](=O)[O-])c2ccccc21 (stereo not given)	82.0*	67.0*	0.0	103.0	102.0	-10.0	96.0
Cn1cc(CNC(=O)c2sc3cccc(Cl)c3c2Cl)cn1	11.0	102.0	22.0	131.0*	96.0	2.0	101.0
COc1cc(/C=N/Nc2ccc(Cl)cc2)ccc1OC(=O)c1cccs1	-2.0	89.0	3.0	46.0*[inhibitor]	95.0	-6.0	95.0
Fc1ccccc1C1c2cccn2CCN1C(=S)Nc1ccc(Br)cc1 (stereo not given)	2.0	101.0	7.0	99.0	.	.	.
COc1ccc(NC(=O)Nc2c(O)ccc3ccccc23)cc1	.	.	2.0	.	.	.	.
COC(=O)c1ccccc1NC(=S)NC(=O)c1ccccc1	6.0	94.0	1.0	97.0	.	.	.
CCCSc1nc(N)cc(=O)[nH]1	-18.0	46.0*[inhibitor]	4.0	35.0*[inhibitor]	94.0	-6.0	95.0
COCc1cc(N2CCN(c3ccccc3F)CC2)nc(-c2ccccc2)n1	-19.0	6.0*[inhibitor]	0.0	4.0*[inhibitor]	103.0	-1.0	102.0
COc1ccc(CN2CCN(C(=O)Cn3nc(C(=O)O)c4ccccc4c3=O)CC2)cc1F	-3.0	100.0	0.0	103.0	.	.	.
Nc1nc(SCC(=O)Nc2ccc(Cl)c(S(=O)(=O)N3CCOCC3)c2)n[nH]1	-35.0	74.0	1.0	68.0	.	.	.
Oc1ccc2ccccc2c1CN1CCN(C/C=C/c2ccccc2)CC1	25.0*	140.0*	13.0	117.0	122.0	13.0	104.0
CCCCC(CCC(=O)Nc1ccc(C(=O)OC)cc1)C(=O)O (stereo not given)	12.0	122.0	0.0	123.0*	94.0	-5.0	93.0
FC(F)(F)c1nnc2ccc(Cl)nn12	1.0	100.0	0.0	103.0	.	.	.
COc1ccc([N+](=O)[O-])cc1NC(=O)C(C)N1CCCC1 (stereo not given)	6.0	105.0	0.0	104.0	.	.	.
